The list is not random: actives were taken first. Their share in the collection is about 5.4%.
A3A deaminase: blocks human APOBEC3A ssDNA deamination; P31941; recombinant A3A, FAM/TAMRA ssDNA deamination fluorescence; inhibition, % at 20 µM; AID 493011; actives 0.41% (n = 330,000);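 active means at least 40% inhibition at 20 µM here, with at most 30% in a related deaminase screen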;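 further: plate controls were A3A with DMSO for no effect and wells lacking A3A enzyme for full effect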
aDG glyco act: alpha-DG glycosylation activation; Pro5-aDG cells, alpha-DG glycosylation AlphaScreen (IIH6); 0% Pro5, 100% B10-LARGE cell signal; actives 0.22% (n = 360,000); activation, % at 10 µM;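 active means activation of at least 8% versus controls, or a plate z-score of at least 8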;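 further: Pro5 are CHO cells carrying HIG-tagged alpha-DG that lacks glycosylation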
APOBEC3G inh: APOBEC3G (human) deaminase inhibition. Q9HC16. recombinant A3G, ssDNA deamination FAM/TAMRA fluorescence. inhibition, % at 20 µM. actives 0.28% (n = 330,000);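 active means inhibition of at least 40% at 20 µM, with no more than 30% in the related APOBEC3A deaminase screen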;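 further: plate controls were DMSO wells with A3G for no effect and wells lacking A3G enzyme for full effect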
PHOSPHO1 inh: blocks human PHOSPHO1 phosphatase activity | actives 1.1% (n = 290,000) | recombinant PHOSPHO1, absorbance phosphatase assay | Q8TCT1 | inhibition, % at 13.3 µM | AID 1565; in the data active means inhibition above about 60%
Target sequence (Q8TCT1 whole entry, looked up): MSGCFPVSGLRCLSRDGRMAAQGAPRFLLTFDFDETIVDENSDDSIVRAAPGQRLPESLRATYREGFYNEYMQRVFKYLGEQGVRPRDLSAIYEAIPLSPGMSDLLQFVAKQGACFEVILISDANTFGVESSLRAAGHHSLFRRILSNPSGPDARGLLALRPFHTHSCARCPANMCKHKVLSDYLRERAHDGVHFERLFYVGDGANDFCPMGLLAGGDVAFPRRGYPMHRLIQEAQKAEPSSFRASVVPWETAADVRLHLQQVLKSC
rCAG RNA binder: binds r(CAG) RNA repeats; r(CAG) RNA repeat, TO-PRO-1 dye displacement fluorescence; inhibition, % at 3 µM; actives 1.3% (n = 370,000); AID 651821;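 active means inhibition above the plate cutoff, the mean of all test compounds on that plate plus 3 SD, cut at about 35% in these data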;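 further: 0% = DMSO alone and 100% = 100 µM mitoxantrone as full dye displacement; higher means more dye released from RNA so lower well fluorescence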
ALR H2O2 inh: blocks human ALR sulfhydryl oxidase activity. P55789. purified ALR, DTT oxidation, H2O2 HRP-luminol luminescence. inhibition, % (test concentration not listed). actives 3.8% (n = 290,000). AID 485317;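 active means mean replicate inhibition above about 79%, with every replicate also reaching it, limit read from the data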
Active calls of the source: *; nt = not tested or not shown.

SMILES	A3A deaminase	aDG glyco act	APOBEC3G inh	PHOSPHO1 inh	rCAG RNA binder	ALR H2O2 inh
CS(=O)(=O)OC12CCCN(C1)/C(=C/c1ccc(Cl)cc1)C2 (centres undefined)	nt	nt	nt	nt	3.3	nt
Cc1ccc(S(=O)(=O)N2CCCCC2C(=O)NCc2ccco2)cc1 (centres undefined)	-1.6	0.2	-3.5	22.0	7.2	-0.4
COc1ccc(CNCC#Cc2cccnc2)c(OC)c1	nt	nt	nt	nt	2.8	nt
COc1ccc(S(=O)(=O)N2CCN(C(=O)CSc3nc4ccccc4nc3N3CCCCC3)CC2)cc1	nt	nt	nt	nt	9.2	nt
Fc1ccc(-c2cc(-c3nnc4sc(-c5ccco5)nn34)[nH]n2)cc1	nt	nt	nt	nt	19.7	nt
COc1nc(Oc2ccc(/C=N/O)cc2)nc(N(C)C)n1	-2.5	0.0	-3.3	-72.3	-2.2	98.6*
C[C@@H]1COc2cc(Br)ccc2S(=O)(=O)N1Cc1cn(CC2CCCCC2)nn1	nt	nt	nt	nt	2.8	nt
CCCCc1c(C(=O)O)cc(OC)cc1C(=O)O	1.4	0.0	-0.6	14.8	0.9	-0.3
C=CC[n+]1c(-c2ccc(Cl)cc2Cl)csc1Nc1ccc(NC(C)=O)cc1	-2.2	0.9	-3.6	-5.9	3.5	11.8
S=C(c1ccc(N2CCOCC2)cc1)N1CCCCC1	-1.6	0.0	-4.0	-3.2	-5.5	86.7*
C=CCn1c(C)cc(C(=O)CSc2nnc(Cc3ccccc3)o2)c1C	-3.3	-0.1	-4.3	87.5*	-8.5	nt
CN1C(C(=O)c2ccccc2)=C(N)c2ccccc2S1(=O)=O	-5.0	0.0	-19.3	64.2*	-3.0	nt
Cc1nc(SCC(=O)Nc2ccc(CN3CCCC3)cc2)c2c(C)c(C)sc2n1	0.9	1.8	-5.1	nt	3.4	98.8*
O[C@H](COc1cc(F)cc(F)c1)CN1CCC(C(O)(c2ccccc2)c2ccccc2)CC1	nt	nt	nt	nt	1.8	nt
CCOC(=O)c1cn(CC)c2ccc(Br)cc2c1=O	35.3	0.0	9.4	77.5*	0.7	0.5
O=C(Cc1coc2cc(O)ccc12)NNC(=O)c1cccs1	-4.2	-0.1	-8.2	nt	4.8	99.0*
CCCc1cc(=O)n2[nH]cc(-c3ccc(Cl)cc3)c2n1	-0.5	2.4	-8.0	-1.3	31.1	99.0*
COc1cc(NC(=O)CN(c2cc(C)cc(C)c2)S(=O)(=O)c2c(C)[nH]c(=O)[nH]c2=O)cc(OC)c1	-4.7	-0.1	-5.8	31.5	28.9	-1.4
CCN(CCO)c1ccc(N=Nc2cc(C)[nH]n2)cc1	0.6	-0.2	-0.6	36.2	-5.8	84.1*
O=C(O)COc1ccc(-c2nnn(CC(=O)O)n2)cc1	0.1	0.0	-3.5	1.2	1.8	-2.2
COc1ccccc1NC(=O)C(Sc1ccccc1)c1ccccc1 (centres undefined)	1.0	0.0	0.0	11.9	-3.8	84.2*
CC(Sc1nnc(COc2ccc3ccccc3c2)n1C)C(=O)O (centres undefined)	-3.2	0.0	-3.0	76.4*	2.0	-14.4
CCOC(=O)c1c(NC(=O)CC2Sc3ccc(C(F)(F)F)cc3NC2=O)sc(C)c1C (centres undefined)	-3.8	-0.3	-3.8	-2.4	4.7	-7.7
COc1ccc(OC)c(NC(=O)CSc2nc3[nH]c(=O)cc(O)c3s2)c1	1.7	-0.2	1.0	nt	31.0	-18.4
CC(C)Cn1c(/C=C/c2ccco2)nc2ccccc21	1.6	0.0	1.2	8.3	8.8	97.0*
COc1ccc(/C=N/NC(=O)c2cc[n+]([O-])cc2)cc1O	0.2	-0.1	-1.1	10.3	-0.3	99.3*
COc1ccc(C2CC23N=C(c2ccccc2)OC3=O)cc1 (centres undefined)	nt	-0.2	nt	6.9	3.1	96.8*
NC(=O)c1cc(Br)cc(C2CCCCC2)c1O	-0.3	-0.1	-1.6	34.2	1.4	92.4*
CSc1ccc(-c2nc(CSCC(=O)NCCCN3CCOCC3)c(C)o2)cc1	-3.1	2.0	-4.2	13.0	-6.6	nt

Assay outcomes (PubChem)
